Assay outcomes from PubChem BioAssay.
Shown are actives, neighbours in structure and some others; about 4% of the full set was active somewhere.
Peg3 promoter: reduces Peg3 promoter-driven luciferase expression in HeLa; AID 588405; inhibition, % at 20 µM; hit rate 1.7% among 360,000; HeLa PEG-Prom luciferase reporter, luminescence, overnight;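 active = inhibition of at least 50% at 20 µM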
HIF-2a block: HIF-2a inhibition; 786-0 RCC cells HIF-2a reporter, luciferase luminescence, overnight; inhibition, % at 18.8 µM; hit rate 0.72% among 360,000;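 active = inhibition of the luminescence signal of 40% or more relative to plate controls, in a single-dose primary screen at 18.75 µM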
TWEAK Fn14 block: inhibitors of TWEAK-Fn14 interaction signaling; TWEAK-stimulated Fn14 reporter cells, luciferase luminescence, 8 h; inhibition, % at 10 µM; hit rate 2% among 360,000; AID 1159606; in the data active = inhibition above about 50%
KKLEB cytotox: counter-screen for CF NF-kB inhibitors: cytotoxicity; KKLEB CF airway cells viability, ATPlite luminescence, overnight; active compounds read low; cells stimulated with P. aeruginosa culture filtrate; hit rate 0.36% among 360,000; activity change (cytotoxicity), % at 5 µM;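 active = corrected activity change at or below -50% at 5 µM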
CF NFkB inh: cystic fibrosis NF-kB activation inhibition; KKLEB NF-kB-GFP reporter, PAF-induced, GFP fluorescence overnight; inhibition, % at 5 µM; hit rate 0.86% among 360,000;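 active = at least 50% inhibition at 5 µM, scaled per plate between neutral and stimulator controls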;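 note: PAF is a Pseudomonas aeruginosa culture filtrate used as stimulus; plate controls were PAF-stimulated DMSO wells for no effect and unstimulated DMSO wells for full effect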
TROY signal inh: TROY signaling inhibition | hit rate 0.98% among 360,000 | inhibition, % at 10 µM | Q293 LMP1-TROYcd NF-kB luciferase reporter, 4 h;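 active = compounds whose plate-normalised and pattern-corrected inhibition of the luciferase reporter signal at the single screening dose is 50% or more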
Mdm2-MdmX confirm: Mdm2/MdmX (human) interaction inhibition, confirmed; shares compounds with HIF-2a block; SaOS-2 split-luciferase Mdm2/MdmX complementation, luminescence; inhibition, % at 8 µM; hit rate 99% among 740;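 active = mean inhibition of the luminescence signal across two replicates at or above 26 percent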
Target sequence (O15151 whole entry, looked up): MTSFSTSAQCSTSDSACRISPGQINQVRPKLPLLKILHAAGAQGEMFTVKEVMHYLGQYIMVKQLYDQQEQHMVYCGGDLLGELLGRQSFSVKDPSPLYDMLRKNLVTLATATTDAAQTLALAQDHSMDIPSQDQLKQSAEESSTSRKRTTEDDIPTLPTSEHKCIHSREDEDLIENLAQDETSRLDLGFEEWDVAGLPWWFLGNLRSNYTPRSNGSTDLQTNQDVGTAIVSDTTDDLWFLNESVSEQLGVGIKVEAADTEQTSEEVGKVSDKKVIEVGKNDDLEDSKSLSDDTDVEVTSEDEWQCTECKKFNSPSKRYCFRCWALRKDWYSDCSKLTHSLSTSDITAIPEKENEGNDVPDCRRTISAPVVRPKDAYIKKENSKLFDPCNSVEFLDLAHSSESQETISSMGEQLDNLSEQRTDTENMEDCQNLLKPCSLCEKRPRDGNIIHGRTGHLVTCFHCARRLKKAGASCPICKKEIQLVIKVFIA
Target sequence (Q00987 whole entry, looked up): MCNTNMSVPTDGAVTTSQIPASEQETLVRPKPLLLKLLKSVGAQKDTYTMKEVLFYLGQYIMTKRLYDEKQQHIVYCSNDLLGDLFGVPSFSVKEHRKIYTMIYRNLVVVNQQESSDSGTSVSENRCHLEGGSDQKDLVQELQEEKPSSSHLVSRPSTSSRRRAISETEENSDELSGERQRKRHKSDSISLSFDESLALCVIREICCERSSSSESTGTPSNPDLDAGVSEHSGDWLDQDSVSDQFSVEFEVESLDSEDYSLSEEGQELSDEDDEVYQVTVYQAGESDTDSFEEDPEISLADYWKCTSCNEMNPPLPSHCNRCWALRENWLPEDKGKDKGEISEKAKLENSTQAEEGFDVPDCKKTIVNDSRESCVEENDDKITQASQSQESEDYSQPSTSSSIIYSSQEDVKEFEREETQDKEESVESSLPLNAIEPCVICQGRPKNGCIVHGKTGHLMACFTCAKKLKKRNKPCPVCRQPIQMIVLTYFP
HIF-2a conf: HIF-2a inhibition, single concentration confirmation; inhibition, % at 18.8 µM; shares compounds with HIF-2a block; 786-0 RCC cells, HIF-2a luciferase reporter luminescence, overnight; hit rate 56% among 1,800;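 active = mean inhibition across four replicates of at least 40 percent at the single tested concentration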
HIF-1a counter: HIF-1a inhibition counter-screen for HIF-2a hits; inhibition, % at 18.8 µM; hit rate 72% among 1,800; shares compounds with HIF-2a block; AID 651589; MiaPaCa-2 HIF-1a luciferase reporter, desferoxamine, overnight;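 active = mean inhibition of the reporter signal across four replicates at the single tested dose of 50% or more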
Active calls of the source: *; . = no result shown.

SMILES	Peg3 promoter	HIF-2a block	TWEAK Fn14 block	KKLEB cytotox	CF NFkB inh	TROY signal inh	HIF-2a conf	HIF-1a counter	others
Cc1cccc(NC(=O)/C=C/c2ccc([N+](=O)[O-])s2)c1	107*	49*	85*	-33	-27	-39	-163	103*
COCc1ccc(C(=O)N2CCCC(N(C)CCc3ccccc3)C2)s1 (configuration not stated)	-23	-10	-13	-5	4	5	.	.
C=CCn1c(SCC(=O)NCCOC)nnc1-c1cc2c(s1)CCC(CC)C2 (configuration not stated)	-47	-43	-25	-10	-3	-23	.	.
O=C(NC1CC1)C1=C[C@@H](c2ccccc2)C[C@@H](OCCCCO)O1	-12	-6	-7	8	-17	-20	.	.
COc1ccc(Nc2oc(COc3ccc(Cl)cc3)nc2C#N)cc1	47	50*	88*	-9	-3	32	34	51*
O=[N+]([O-])c1ccc(-c2ccc(/C=N/Nc3nc(N4CCCC4)nc(N4CCCC4)n3)o2)cc1	31	11	-23	-62*	-9	-2	.	.	Mdm2-MdmX confirm=91*
Cc1ccc(NC2=C/C(=N\S(=O)(=O)c3cccs3)c3ccccc3C2=O)c(C)c1	111*	71*	95*	-102*	96*	69*	.	.	Mdm2-MdmX confirm=101*
Cc1ccc(C(C)C)c(OCc2ccc(C(=O)N/N=C/c3ccc(C(=O)O)cc3)cc2)c1	-83	67*	11	-1	8	-24	81*	-13
Cn1c(/C=C/c2ccc(Br)cc2)c([N+](=O)[O-])c(=O)n(C)c1=O	62*	92*	63*	29	32	2	55*	96*
O=C(COC(=O)[C@@H]1CCCN1S(=O)(=O)c1ccccc1F)NCc1ccc2c(c1)OCO2	0	7	-18	-2	-8	22	.	.
Cc1ccc(N(CC(=O)NCCc2ccc(Cl)cc2)S(=O)(=O)c2c(C)noc2C)cc1	18	16	-9	-8	7	7	.	.
CCCCCCCCN1C(=O)[C@H](CC(=O)NCC2CCCCC2)C[C@@]2(C(=O)OCC)CCC=C12	.	-10	.	.	.	.	.	.
COC(=O)c1cccc(C(=O)Nc2ccc(F)cc2)n1	11	-15	3	-2	7	-22	.	.
CCOC(=O)c1cccc(NC(=O)Nc2ccc(OCC)cc2)c1	-136	62*	4	1	-14	-30	61*	-17
COc1ccc(NC(=O)CSC2=NN3CCCC(=O)N=C3S2)c(OC)c1	-9	-1	26	-3	-9	-49	.	.
CN(C)CCNC(=O)c1cccc(-c2cnc3c(NC=O)cc(-c4cc(F)c(F)c(F)c4)cn23)c1	26	88*	-20	-17	21	-15	8	107*
N#Cc1cc(S(=O)(=O)c2ccc(F)cc2)c(N)[nH]c1=O	1	18	-4	4	15	-15	.	.
O=C(NC(NC(=S)Nc1ccccc1Cl)C(Cl)(Cl)Cl)c1cccc(Cl)c1 (configuration not stated)	46	44*	76*	-32	45	36	19	102*
CC(C)COc1ccc(C(=S)N2CCCC2)cc1	-9	57*	21	-2	-17	-40	58*	-7
CC1CC(C)C(=NNC(N)=O)C(C(O)CC2CCC(=O)NC2=O)C1 (configuration not stated)	37	49*	-8	-6	54*	24	19	41
C=CC(C)(C)c1c(O)c(CC=C(C)C)c(O)c2c(=O)c3ccc(O)c(O)c3oc12	61*	10	76*	-7	54*	46	.	.	Mdm2-MdmX confirm=97*
CCN(CC)CCN1C(=O)/C(=C\c2ccc(Cl)c([N+](=O)[O-])c2)SC1=Nc1ccc(OC)cc1	102*	96*	99*	-82*	99*	74*	54*	104*
CCOC(=O)C1=C(C)N=c2sc(=Cc3cc(Cl)c(OCC(=O)O)c(Cl)c3)c(=O)n2C1c1cccc(OC)c1 (configuration not stated)	47	44*	25	-12	27	41	46*	24
Cc1nnc(NC(=O)c2ccc(N3CCCC3=O)cc2)s1	-119	-138	0	-23	-10	-11	.	.
Cc1cc(Cl)n2nc(C)c(-c3ccc(Cl)cc3)c2n1	104*	66*	13	-30	33	-10	9	100*
SMILES	Peg3 promoter	HIF-2a block	TWEAK Fn14 block	KKLEB cytotox	CF NFkB inh	TROY signal inh	HIF-2a conf	HIF-1a counter	others
Cc1nonc1NC(=O)CSc1nc(C2CCCCC2)nc2ccccc12	27	45*	47	-19	36	16	30	68*
O=C(/C=C/c1ccco1)NCCc1ccccc1	-250	-196	-8	6	-3	8	.	.
COc1ccccc1[C@@]1(C)ON(c2ccccc2C(F)(F)F)C1=O	77*	66*	35	1	45	11	24	101*
CCOC(=O)c1c(NC(=O)c2nn(CC)cc2Br)sc2c1CCCCC2	-3	-13	-13	9	6	-18	.	.
CC(=O)Nc1ncnc2c1c(-c1ccc(Cl)cc1)nn2C(C)(C)C	28	48*	5	-16	38	-7	43*	49
Cc1cccc(NC(=S)NNc2ncc(C(F)(F)F)cc2Cl)c1	21	50*	25	-5	-1	41	57*	17
O=c1c(Cl)c(Cl)cnn1Cc1nnc(-c2ccc(Cl)cc2)o1	107*	94*	86*	-82*	80*	52*	-74	105*
Oc1cc(-c2ccncc2)cc2cccnc12	20	15	60*	-38	34	5	.	.	Mdm2-MdmX confirm=101*
O=C(/C=C\Nc1ccccn1)c1ccc(Cl)cc1	-3	46*	87*	-17	-27	50	32	44
Cc1c(CCC(=O)N2CCC(C(=O)O)(c3ccccc3)CC2)c(=O)oc2cc3oc4c(c3cc12)CCCC4	-61	63*	87*	4	11	5	78*	43
COc1ccc(/C=C/c2cc(-c3ccc(C)cc3)o[n+]2C)cc1	67*	43*	58*	-62*	56*	26	54*	103*	Mdm2-MdmX confirm=102*
OCCOCCNc1ncnc2c1cnn2-c1ccc(Cl)cc1	-256	-158	43	2	-9	3	.	.
CCCCN1CC(COCc2ccccc2)Oc2cccc(Oc3ccc(OC)cc3)c2S1(=O)=O (configuration not stated)	4	15	-6	8	6	-4	.	.
COc1ccc([N+](=O)[O-])c(S(=O)(=O)c2ccc(Cl)cc2)n1	105*	60*	97*	-47	102*	66*	75*	62*	Mdm2-MdmX confirm=103*
O=C1C=C(O)CC(c2ccc(Cl)c(Cl)c2)C1 (configuration not stated)	6	8	16	5	-10	-4	.	.
